# An excerpt weighted towards active compounds, which were near 7.5% of everything screened.
# FLuc modulator = qHTS profiling assay for firefly luciferase inhibitor/activator using purifed enzyme and Km concentrations of substrates (counterscreen for miR-21 project); Luciferin 4-monooxygenase (Photinus pyralis), P08659; purified FLuc, Km substrates, luminescence inhibition; Potency, µM (highest dose often 57.5 µM), for inactives: at the top dose activity change, negative = inhibition, hits mostly inhibitors; 360,000 tested, 6.9% active; AID 588342, 2011;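 further: plate controls were vehicle for no effect and reference inhibitor for full effect; nearly all actives have a fitted effect of over 55% in size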
# Target sequence (P08659 whole entry, looked up): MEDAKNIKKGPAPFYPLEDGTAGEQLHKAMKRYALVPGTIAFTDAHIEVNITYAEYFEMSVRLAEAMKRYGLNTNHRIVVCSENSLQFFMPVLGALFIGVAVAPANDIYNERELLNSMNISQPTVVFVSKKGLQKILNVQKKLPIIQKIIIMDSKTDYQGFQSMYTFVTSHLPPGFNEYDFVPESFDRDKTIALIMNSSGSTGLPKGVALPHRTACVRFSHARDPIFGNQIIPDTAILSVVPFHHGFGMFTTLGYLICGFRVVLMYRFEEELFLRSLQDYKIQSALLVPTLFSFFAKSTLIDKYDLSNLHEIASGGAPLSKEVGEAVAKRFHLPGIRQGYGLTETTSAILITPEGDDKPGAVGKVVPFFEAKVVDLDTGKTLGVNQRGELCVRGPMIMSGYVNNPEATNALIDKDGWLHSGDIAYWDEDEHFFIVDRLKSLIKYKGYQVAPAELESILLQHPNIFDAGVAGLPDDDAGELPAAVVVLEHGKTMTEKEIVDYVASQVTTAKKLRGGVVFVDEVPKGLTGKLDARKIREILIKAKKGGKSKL
#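 Purified P. pyralis luciferase, 10 nM final, with Km-level 10 uM D-luciferin and 10 uM ATP in 50 mM Tris acetate pH 7.5, 10 mM Mg acetate, 0.01% Tween-20, 0.05% BSA; 6-point qHTS titration about 60 µM downward; luminescence read.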
# NPC1 promoter act = qHTS Assay for NPC1 Promoter Activators. Huh7 NPC1 promoter luciferase reporter, 24 h. Potency, µM (doses to about 9.22 µM), without a hit: at the highest dose activation, most hits filed as activators. 320,000 tested, 2.4% active. AID 485313, 2010; further: % of control where 0% means no effect; nearly all actives have a fitted effect of over 60% in size
#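 Stable NPC1-promoter luciferase Huh7 line; cpd (DMSO) 24 h, 37 °C, 5% CO2; Amplite luciferase reagent 10 min RT; luminescence readout. qHTS format.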
# SMN2 splice up = qHTS Assay for Enhancers of SMN2 Splice Variant Expression | AID 1458, 2008 | 210,000 tested, 2.8% active | HEK293 SMN2-luciferase splicing reporter, luminescence, 30-36 h | Potency, µM (series often up to 46.1 µM), for the others: at the top dose activity change, positive = activation, usual class: activators; further: % of control where 0% means no effect; nearly all actives have a fitted effect of over 55% in size
#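 HEK293 cells carry an SMN2 minigene-luciferase reporter in which exon 7 inclusion puts luciferase in frame. Cells were seeded at 2000 cells/well, attached for 10-12 hours, then exposed to compounds for 30-36 hours at 37C before ONE-Glo luminescence.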
# ELG1 genotox = qHTS screen for small molecules that induce genotoxicity in human embryonic kidney (HEK293T) cells expressing luciferase-tagged ELG1. Potency, µM (highest dose often 46 µM), without a hit: top-dose activity change, positive = activation, most hits filed as activators. HEK293T ELG1-luciferase reporter, luminescence, 16 h. 330,000 tested, 1.3% active; further: % of control where 0% means no effect; nearly all actives have a fitted effect of over 60% in size
#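 DMSO vehicle served as control against compound-treated ELG1-luciferase HEK293T cells; exposure lasted 16 hr at 37 °C and 5% CO2, followed by ONE-Glo luminescence detection after 30 min.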
# Rab9 prom act = qHTS Assay for Rab9 Promoter Activators; Huh7 Rab9 promoter-luciferase reporter, luminescence, 24 h; Potency, µM (doses to about 9.22 µM), inactives show top-dose activation, negative = inhibition, hits mostly activators; 320,000 tested, 2.8% active; AID 485297, 2010; further: % of control where 0% means no effect; nearly all actives have a fitted effect of over 60% in size
#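 Stable Rab9-luc Huh7, 1500 cells/well, 2 h settle; cmpd in DMSO, 24 h, 37 °C/5% CO2; luciferase reagent 10 min RT; luminescence.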
# Starred values were filed as active, the others as inactive; ? = inconclusive; . = no result given; [ ] = dose if it differs, or a comment. The call rests on the fitted dose curve; in most records, active means well fitted curve in the direction sought with a large enough effect; inconclusive means small, poorly fitted or top-dose-only effect, or another doubt; inactive means no such curve, though single readings can be large; an effect the other way counts as inactive or inconclusive. Potency means the concentration at half of the fitted maximal effect.
SMILES,FLuc modulator,NPC1 promoter act,SMN2 splice up,ELG1 genotox,Rab9 prom act
Cc1ccc2occ(-c3cc(-c4ccccc4)nc4c3COc3ccccc3-4)c(=O)c2c1,0%,.,-24%,.,.
O=C(Nc1ccc(N2CCOCC2)c(Cl)c1)c1ccc(-n2cnnc2)cc1,-1%,0%,.,7%,2%
O=C(CNC(=O)c1ccccc1F)Nc1ccc2c(c1)CCC2,-19%,?,.,?,?
Oc1ccc2ccccc2c1C=NCc1ccccc1,11µM*,-3%,.,-7%,11%
COc1ccc(/C=C/C(=O)Oc2cccc(/C=N/NC(=O)COc3c(C)cccc3C)c2)cc1,-14%,1.6µM*,?,?,2.8µM*
O=c1oc(-c2ccc([N+](=O)[O-])cc2)nc2ccccc12,-10%,11%,1%,11%,13%
Cc1ccc(S(=O)(=O)Nc2cccc(-c3ccc4nnc(C)n4n3)c2)s1,2%,-12%,13µM*,21µM*,1%
N/C(=N\OC(=O)Oc1ccccc1)c1ccc(Br)cc1,?,1%,-13%,1%,2%
Cc1cccc(NC(=O)Cn2c(=O)n(C)c3ccccc32)c1,7%,-1%,0%,1%,-2%
CC(=O)Nc1ccc(S(=O)(=O)Nc2nc3ccccc3nc2Nc2ccc3ccccc3c2)cc1,9.5µM*,-1%,?,-1%,1%
CC(=O)c1cc(Cl)ccc1OCC(=O)NC1CCCC1,17µM*,?,.,-1%,?
CCSc1nnc(SCC(=O)NC2CCCCC2)s1,3%,-1%,.,3%,-2%
Cn1c(=O)c2c(SCC(=O)NCC3CCCO3)nc(-c3cccc(F)c3)nc2n(C)c1=O (stereo not given),1%,.,.,.,.
Cc1cc(=O)[nH]c(SCc2ccccc2)n1,-10%,4%,.,4%,1%
CC(Oc1ccc2c(c1)oc(=O)c1ccccc12)C(=O)NCCN1CCOCC1 (stereo not given),4%,-4%,.,0%,-5%
Cc1cnc(SCc2ccc(Cl)cc2Cl)[nH]c1=O,21µM*,-1%,.,8%,-3%
O=C(Nc1ccccc1)c1ccc(-c2ccccc2C(F)(F)F)o1,17µM*,21%,16%,16%,19%
CC1=C(C(=O)N2CCN(c3cccc(Cl)c3)CC2)C2(CCCCC2)OC1=O,-7%,.,.,.,.
Cc1cc(/C=N/O)c(C)n1-c1ccccc1,17µM*,8%,5%[1.84 µM],9%,17%
COc1ccc(-c2ccc(SCC(=O)N3CCCC3)nn2)cc1OC,?,4%,8%,-1%,-3%
COC(=O)CSc1nc2ccc(N)cc2s1,27µM*,0%,1%,-2%,-2%
COc1ccc(-c2cnn3c(N)c(S(=O)(=O)C(C)(C)C)cnc23)cc1,?,9%,-11%,-4%,9%
COc1cc(OC)c(C(=O)Oc2ccc3c(c2)OCO3)cc1OC,-10%,-1%,-14%,-2%,12%
Cc1c(/C=N/NC(=O)c2ccccc2O)c2ccccn2c1C(=O)c1ccc(F)cc1,13µM*,-1%,-103%,-17%,7%
COc1ccccc1N1CCN(C(=O)c2cc(CC(C)C)on2)CC1,-2%,.,0%,.,.
SMILES,FLuc modulator,NPC1 promoter act,SMN2 splice up,ELG1 genotox,Rab9 prom act
COc1cc(-c2nc(SCC(=O)Nc3ccc4c(c3)OCO4)c(-c3ccccc3)[nH]2)cc(OC)c1OC,8.5µM*,.,?,.,.
CC(C)Oc1ccc(CNC(=O)c2cccc(NC(=O)c3nsc4ccccc34)c2)cc1,9.5µM*,.,.,.,.
Cc1ccc(OCC(=O)Nc2ccc3nc(SCC(N)=O)sc3c2)cc1,5%,.,.,.,.
Nc1ncnc2nc(SCc3ccc(Cl)cc3Cl)[nH]c12,21µM*,-1%,-31%,3%,1%
O=C(CCCOc1ccc(Cl)cc1Cl)Nc1ccccn1,17µM*,2%,9%,?,-3%
CCc1ccccc1NC(=O)COc1ccc2c(c1)OCO2,-19%,0%,1%,6%,21%
Cc1cccc(NC(=O)/C(C#N)=C\c2ccc(C(=O)O)cc2)c1,?,-6%,-7%,-9%,-5%
Cc1ccc(NC(=O)Nc2ccc(F)c(Cl)c2)cc1,4.3µM*,?,13µM*,8%,?
COc1ccccc1-c1nnc(NC(=O)C(C)Sc2nncn2C)s1 (stereo not given),19µM*,3%,-38%,12%,14%
CCOc1ccccc1C(=O)NN1C(=O)C2CCCCC2C1=O (stereo not given),0%,-2%,-4%,2%,0%
CN(CC(=O)Nc1ccc(F)c(F)c1F)C(=O)c1ccc(=O)[nH]c1,4.3µM*,0.89µM*,.,4.6µM*,1.1µM*
COc1ccc(OC)c(NC(=O)Cn2nc(C)c3ccccc3c2=O)c1,-1%,-1%,.,-1%,0%
COc1ccc(/C=N/NC(=O)c2ccncc2)cc1CSc1nc2ccccc2s1,?,-2%,-15%,1%,0%
Cc1ccc(C(=O)CC(=O)c2cccc(F)c2)c(O)c1,12µM*,6%,-41%,?,14%
CCc1nc2c(sc3nc4c(cc32)COC(C)(C)C4)c(=O)n1CCN(CC)CC,2%,-4%,-13%,4%,-8%
CCOC(=O)c1csc(NC(=O)c2cc(=O)c3ccccc3o2)n1,15µM*,16%,23%,10%,?
O=C(O)/C=C/C(=O)Nc1cccnc1,-1%,2%,9%,5%,-5%
O=C(Nc1cccc(Cl)c1)c1cc(-c2ccc3c(c2)OCCO3)on1,0.48µM*,.,.,.,.
COc1ccc(-c2cccc(NC(=O)c3ccc4c(c3)OCO4)c2)nn1,15µM*,3%,.,-17%,-8%
O=C(CN1CCN(S(=O)(=O)c2ccccc2)CC1)Nc1ccc(N2CCOCC2)cc1,5%,0%,-35%,1%,-5%
COc1ccc(CNC(=O)CCCn2ncn3c(cc4occc43)c2=O)cc1,4%,0%,.,1%[9.26 µM],-2%
CCN1C(=O)/C(=C\c2cccn2-c2ccc([N+](=O)[O-])cc2)N(CC)C1=S,-1%,-8%,-2%,10%,-2%
Nc1nc(CSC(=S)N2CCN(c3ccccc3)CC2)nc(Nc2ccc(F)cc2)n1,1%,-4%,.,-11%,2%
CCn1c(O)c(/C=C2\C=Nc3ccccc32)sc1=O,2.7µM*,?,22µM*,6.5µM*,1.4µM*
Cc1ccc(NC(=O)c2ccc(OC(=O)C(C)Oc3ccc(Cl)cc3C)cc2)cc1 (stereo not given),-27%,4.5µM*,8.9µM*,?,1.8µM*

# Source: PubChem
